# The full data set covers some 7,900 targets. This sample favours those with a hit. About 0.6% of all pairs of compound and target were hits. Values without a mark were called inactive.
# Experiments:
# Test in all cases: log2 fold change, soluble protein after heating vs DMSO (PISA); higher = thermal stabilisation; K562 cells, 10 uM, 30 min; active = over 0.2 and 3.5 SD of the protein, either way, in both replicates (recomputed)
# [1] = compound: C1COCCN1CCN2C3=CC=CC=C3N=C2NC(=O)C4=CC(=CC=C4)[N+](=O)[O-] [IRAK-1-4 Inhibitor I]
# In short: (§1)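 Thermal stability values are relative to control samples and come from duplicates. They are expressed as log2 fold changes. For measurement, K562 cells (2×10^6 cells/mL) received 10 μM compound for 30 min, and aliquots were heated for 3 min over 48°C-58°C, pooled, and extracted at 4°C in PBS with 0.5% NP-40. Soluble protein, the supernatant after 21,000xg for 90 min, was quantified by TMTpro 16plex LC-MS/MS with equalised channel sums.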
# [2] = compound: C=CC(=O)N1CCC[C@@H](n2nc(-c3ccc(Oc4ccccc4)cc3)c3c(N)ncnc32)C1 [ibrutinib]
# In short: as §1
# [3] = compound: CC(=O)c1cnc2ccc(-c3cc(Cl)c(O)c(Cl)c3)nc2c1N[C@H]1CC[C@H](CN(C)C)CC1
# In short: as §1
# [4] = compound: CC(C)(C)Cn1c(N)nc2ccc(-c3[nH]c(C(C)(C)C)nc3-c3ccc(F)cc3)nc21 [ralimetinib]
# In short: as §1
# [5] = compound: CC(C)(O)CC(=O)NCCn1ccc2ncnc(Nc3ccc(Oc4cccc(C(F)(F)F)c4)c(Cl)c3)c21
# In short: as §1
# [6] = compound: CC(C)C1=C2N=C(C=C(N2N=C1)NCC3=CC=CC=C3)NCCCCCCN
# In short: as §1
# [7] = compound: CC(C)C[C@@H](C=O)NC(=O)[C@H](CC(C)C)NC(=O)[C@H](CC(C)C)NC(=O)OCc1ccccc1
# In short: as §1
# [8] = compound: CC(C)N(C[C@H]1O[C@@H](n2cnc3c(N)ncnc32)[C@H](O)[C@@H]1O)[C@H]1C[C@@H](CCc2nc3cc(C(C)(C)C)ccc3[nH]2)C1 [pinometostat]
# In short: as §1
# [9] = compound: CC1=C(C(CC(=O)N1)C2=CC=C(C=C2)C(F)(F)F)C(=O)NC3=C(C=C4C(=C3)C=NN4)F
# In short: as §1
# [10] = compound: CC1=C(C2=C(C=C1)C(=O)C3=CC=CC=C3N2CCCN)C
# In short: as §1
# [11] = compound: CC1=C(C=C(C=C1)NC(=O)C2=CC(=CC=C2)C(C)(C)C#N)NC3=CC4=C(C=C3)N=CN(C4=O)C
# In short: as §1
# [12] = compound: CC1=C(C=C(C=C1)NC(=O)C2=CC(=CC=C2)N(C)C)NC(=O)C3=CC=C(C=C3)O
# In short: as §1
# [13] = compound: CC1=CC=C(C=C1)SC2=C3C=C(SC3=CN=C2)C(=O)N
# In short: as §1
# [14] = compound: CC1=NC(=CC=C1)C2=C(N=C(N2)C(C)(C)C)C3=CC4=NC=CN=C4C=C3
# In short: as §1
# [15] = compound: CCCCN(Cc1ccc(C(=O)NO)cc1)C(=O)Nc1ccccc1 [Nexturastat A]
# In short: as §1
# [16] = compound: CCCS(=O)(=O)Nc1ccc(F)c(C(=O)c2c[nH]c3ncc(-c4ccc(Cl)cc4)cc23)c1F [vemurafenib]
# In short: as §1
# [17] = compound: CCCS(=O)(=O)Nc1ccc(F)c(C(=O)c2c[nH]c3ncc(Cl)cc23)c1F
# In short: as §1
# [18] = compound: CCCc1cc(C)[nH]c(=O)c1CNC(=O)c1cc(-c2ccnc(N3CCN(C)CC3)c2)cc2c1cnn2C(C)C
# In short: as §1
# [19] = compound: CCN(CC)Cc1ccc2cc(COC(=O)Nc3ccc(C(=O)NO)cc3)ccc2c1 [givinostat]
# In short: as §1
# [20] = compound: CCN(CCCOc1ccc2c(Nc3cc(CC(=O)Nc4cccc(F)c4)[nH]n3)ncnc2c1)CCOP(=O)(O)O [barasertib]
# In short: as §1
# Sequence of UniProt Q9NZC3 (Q9NZC3 whole entry, looked up): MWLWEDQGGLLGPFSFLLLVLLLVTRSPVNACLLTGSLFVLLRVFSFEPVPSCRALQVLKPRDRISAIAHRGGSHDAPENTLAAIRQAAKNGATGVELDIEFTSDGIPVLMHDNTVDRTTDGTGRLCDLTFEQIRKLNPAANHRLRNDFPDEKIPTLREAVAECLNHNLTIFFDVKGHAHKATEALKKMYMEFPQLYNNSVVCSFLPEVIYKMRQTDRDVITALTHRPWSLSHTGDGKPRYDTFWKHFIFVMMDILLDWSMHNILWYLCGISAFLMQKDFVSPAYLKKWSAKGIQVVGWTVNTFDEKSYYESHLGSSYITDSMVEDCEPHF
# Sequence of UniProt Q9H0R8 (Q9H0R8 whole entry, looked up): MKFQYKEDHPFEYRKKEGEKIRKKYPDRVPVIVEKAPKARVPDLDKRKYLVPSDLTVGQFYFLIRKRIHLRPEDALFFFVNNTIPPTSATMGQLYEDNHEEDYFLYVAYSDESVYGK
# Sequence of UniProt O14929 (O14929 whole entry, looked up): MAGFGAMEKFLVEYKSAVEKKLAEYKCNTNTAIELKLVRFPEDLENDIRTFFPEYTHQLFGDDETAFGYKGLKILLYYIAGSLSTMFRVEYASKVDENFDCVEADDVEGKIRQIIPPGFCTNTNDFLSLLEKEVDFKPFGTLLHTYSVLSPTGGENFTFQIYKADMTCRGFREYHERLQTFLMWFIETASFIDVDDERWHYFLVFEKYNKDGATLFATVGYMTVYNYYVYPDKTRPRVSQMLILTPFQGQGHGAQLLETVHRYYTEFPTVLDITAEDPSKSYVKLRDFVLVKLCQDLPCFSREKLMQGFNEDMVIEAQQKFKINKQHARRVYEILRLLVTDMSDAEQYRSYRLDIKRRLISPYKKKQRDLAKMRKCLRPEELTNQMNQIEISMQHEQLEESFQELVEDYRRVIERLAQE
# Sequence of UniProt P52597 (P52597 whole entry, looked up): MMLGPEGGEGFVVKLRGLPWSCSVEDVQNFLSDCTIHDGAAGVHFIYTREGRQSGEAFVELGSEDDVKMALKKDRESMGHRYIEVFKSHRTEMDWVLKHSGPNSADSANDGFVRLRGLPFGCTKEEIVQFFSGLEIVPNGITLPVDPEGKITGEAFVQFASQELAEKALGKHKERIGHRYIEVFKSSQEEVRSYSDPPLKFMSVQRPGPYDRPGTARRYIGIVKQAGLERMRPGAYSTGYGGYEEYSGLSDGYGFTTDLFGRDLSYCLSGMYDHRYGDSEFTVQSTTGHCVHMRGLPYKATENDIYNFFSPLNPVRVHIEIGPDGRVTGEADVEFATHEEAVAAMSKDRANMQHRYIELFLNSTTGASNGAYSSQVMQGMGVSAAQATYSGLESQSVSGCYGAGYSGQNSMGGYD
# Sequence of UniProt Q9UJ14 (Q9UJ14 whole entry, looked up): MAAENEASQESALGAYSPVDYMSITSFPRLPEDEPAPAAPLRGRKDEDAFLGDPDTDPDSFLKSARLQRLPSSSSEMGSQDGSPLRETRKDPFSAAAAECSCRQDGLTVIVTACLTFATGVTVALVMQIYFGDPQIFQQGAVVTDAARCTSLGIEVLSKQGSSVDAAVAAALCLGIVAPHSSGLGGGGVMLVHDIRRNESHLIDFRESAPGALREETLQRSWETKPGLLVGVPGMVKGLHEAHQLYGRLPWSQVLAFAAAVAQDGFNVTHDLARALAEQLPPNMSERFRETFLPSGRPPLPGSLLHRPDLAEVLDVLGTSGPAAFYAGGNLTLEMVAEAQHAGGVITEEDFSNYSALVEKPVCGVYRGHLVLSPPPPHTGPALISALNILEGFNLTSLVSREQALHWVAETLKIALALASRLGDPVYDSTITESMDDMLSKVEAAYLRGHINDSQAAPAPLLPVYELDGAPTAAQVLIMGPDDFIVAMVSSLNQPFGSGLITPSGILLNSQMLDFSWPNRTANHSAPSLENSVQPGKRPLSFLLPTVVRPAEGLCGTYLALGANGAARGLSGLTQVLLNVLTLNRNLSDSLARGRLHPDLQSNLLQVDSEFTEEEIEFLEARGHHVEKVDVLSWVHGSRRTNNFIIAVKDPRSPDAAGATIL
# Sequence of UniProt Q5SSJ5 (Q5SSJ5 whole entry, looked up): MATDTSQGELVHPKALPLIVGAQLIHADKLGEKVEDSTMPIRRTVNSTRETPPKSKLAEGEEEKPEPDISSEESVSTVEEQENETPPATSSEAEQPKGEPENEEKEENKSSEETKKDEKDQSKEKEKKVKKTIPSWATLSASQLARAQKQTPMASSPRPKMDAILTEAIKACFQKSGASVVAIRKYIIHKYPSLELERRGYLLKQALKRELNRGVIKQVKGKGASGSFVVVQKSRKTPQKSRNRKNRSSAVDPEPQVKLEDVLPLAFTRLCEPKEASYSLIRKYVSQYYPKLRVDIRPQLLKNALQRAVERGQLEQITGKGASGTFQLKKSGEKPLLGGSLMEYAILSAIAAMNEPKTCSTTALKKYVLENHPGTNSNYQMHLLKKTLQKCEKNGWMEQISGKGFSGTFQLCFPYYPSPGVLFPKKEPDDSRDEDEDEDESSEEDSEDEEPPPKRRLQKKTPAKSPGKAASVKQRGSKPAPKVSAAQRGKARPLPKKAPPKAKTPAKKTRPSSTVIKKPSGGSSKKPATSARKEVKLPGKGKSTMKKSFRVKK
# Sequence of UniProt P02008 (P02008 whole entry, looked up): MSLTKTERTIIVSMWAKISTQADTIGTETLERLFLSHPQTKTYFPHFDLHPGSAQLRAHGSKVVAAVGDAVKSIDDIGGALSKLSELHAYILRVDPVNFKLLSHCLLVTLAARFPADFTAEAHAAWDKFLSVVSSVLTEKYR
Target,log2 fold change [1],log2 fold change [2],log2 fold change [3],log2 fold change [4],log2 fold change [5],log2 fold change [6],log2 fold change [7],log2 fold change [8],log2 fold change [9],log2 fold change [10],log2 fold change [11],log2 fold change [12],log2 fold change [13],log2 fold change [14],log2 fold change [15],log2 fold change [16],log2 fold change [17],log2 fold change [18],log2 fold change [19],log2 fold change [20]
GDE1 (UniProt Q9NZC3),-0.052,0.031,-0.009,0.02,-0.033,0.067,0.049,0.054,0.106,0.266,0.022,-0.004,0.012,-0.059,0.02,-0.033,-0.009,0.064,-0.052,-0.049
HNRNPF (UniProt P52597),-0.143,-0.023,-0.1,0.098,-0.086,-0.279 (active),0.069,0.018,0.05,-0.087,0.076,-0.005,-0.032,-0.017,0.036,0.106,0.101,0.027,0.051,0.047
HIST2H2BF isoform 2 (UniProt Q5QNW6),-0.165,0.148,-0.054,0.162,0,-0.047,0.226,0.422,0.002,0.601,-0.094,-0.034,-0.202,-0.009,0.78 (active),-0.284,0.529,0.1,0.331,-0.157
GABARAPL1 isoform 2 (UniProt Q9H0R8),0.031,-0.057,-0.065,-0.003,-0.024,-0.369 (active),0.092,-0.044,-0.047,0.023,-0.008,0.003,0.006,0.002,-0.013,-0.016,-0.025,-0.007,0.044,0.021
HP1BP3 (UniProt Q5SSJ5),-0.097,0.003,0.051,0.089,-0.013,-0.031,0.063,0.092,-0.139,-0.387 (active),0.03,-0.026,-0.025,0.017,0.108,-0.014,0.018,-0.001,0.031,-0.129
GGT7 (UniProt Q9UJ14),0.04,0.038,0.02,-0.046,0.015,0.095,0.001,-0.005,-0.015,-0.031,-0.125,0,0.07,-0.008,0.032,0.112,-0.011,0.033,0.019,0.061
HAT1 (UniProt O14929),0.027,-0.009,-0.109,-0.003,-0.027,0.006,-0.022,-0.048,-0.013,-0.03,0.042,-0.037,0.008,0.095,-0.034,0.087,0.013,0.007,0.005,0.025
HBZ (UniProt P02008),0.025,-0.001,-0.005,-0.052,-0.042,0.102,-0.019,-0.017,0.004,0.088,0.01,-0.074,0.025,0.042,-0.013,-0.028,-0.006,-0.008,-0.052,0.044
